# According to the supplement of paper PMC8728848:
# The full list was thinned out, with the strongest signals kept by preference.
# B1: EfCBM33A (Enterococcus faecalis), Q838S1 (protein)
# chain: MKKSLLTIVLAFSFVLGGAALAPTVSEAHGYVASPGSRAFFGSSAGGNLNTNVGRAQWEPQSIEAPKNTFITGKLASAGVSGFEPLDEQTATRWHKTNITTGPLDITWNLTAQHRTASWDYYITKNGWNPNQPLDIKNFDKIASIDGKQEVPNKVVKQTINIPTDRKGYHVIYAVWGIGDTVNAFYQAIDVNIQ
# How the values were obtained:
# Assay in all cases: glycan array binding signal (z-score within array); higher = stronger binding
# Settings in all cases: glycan notation: IUPAC condensed, linker removed
# [1] = target: Fuc(a1-2)Gal(b1-3)GalNAc(a1-3)[Fuc(a1-2)]Gal(b1-4)GlcNAc
# Outline: (§1)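 The Consortium for Functional Glycomics database supplied 3228 glycan arrays, of which those lacking an available protein sequence were dropped. The binding signal, a within-array Z-score, was averaged across arrays of the same protein sequence and across linkers. Negative scores can be read as non-binding.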
# [2] = target: Fuc(a1-2)Gal(b1-3)GlcNAc(b1-3)[Gal(b1-4)GlcNAc(b1-6)]Gal(b1-4)Glc
# Outline: as §1
# [3] = target: Fuc(a1-2)Gal(b1-3)[Fuc(a1-4)]GlcNAc(b1-2)Man(a1-3)[Fuc(a1-2)Gal(b1-3)[Fuc(a1-4)]GlcNAc(b1-2)Man(a1-3)]Man(b1-4)GlcNAc(b1-4)GlcNAc
# Outline: as §1
# [4] = target: Fuc(a1-2)Gal(b1-4)Glc
# Outline: as §1
# [5] = target: Fuc(a1-2)Gal(b1-4)GlcNAc(b1-6)GalNAc
# Outline: as §1
# [6] = target: Fuc(a1-2)Gal(b1-4)[Fuc(a1-3)]GlcNAc
# Outline: as §1
# [7] = target: Fuc(a1-2)Gal3S(b1-4)GlcNAc
# Outline: as §1
# [8] = target: Fuc(a1-2)[GalNAc(a1-3)]Gal(b1-4)GlcNAc(b1-2)Man(a1-3)[Fuc(a1-2)[GalNAc(a1-3)]Gal(b1-4)GlcNAc(b1-2)Man(a1-6)]Man(b1-4)GlcNAc(b1-4)[Fuc(a1-6)]GlcNAc
# Outline: as §1
# [9] = target: Fuc(a1-2)[GalNAc(a1-3)]Gal(b1-4)GlcNAc(b1-3)Gal(b1-4)GlcNAc
# Outline: as §1
# [10] = target: Fuc(a1-2)[GalNAc(a1-3)]Gal(b1-4)[Fuc(a1-3)]GlcNAc
# Outline: as §1
# [11] = target: Fuc(a1-3)[Gal(b1-4)]GlcNAc(b1-3)Gal(b1-4)[Fuc(a1-3)]GlcNAc
# Outline: as §1
# [12] = target: Fuc(a1-3)[Gal(b1-4)]GlcNAc6S
# Outline: as §1
# [13] = target: Gal(a1-3)Gal(b1-3)GlcNAc(b1-2)Man
# Outline: as §1
# [14] = target: Gal(b1-3)GlcNAc(a1-3)Gal(b1-4)GlcNAc
# Outline: as §1
# [15] = target: Gal(b1-3)GlcNAc(b1-3)Gal(b1-4)GlcNAc
# Outline: as §1
# [16] = target: Gal(b1-4)GlcNAc(b1-3)Gal(b1-3)GlcNAc
# Outline: as §1
# [17] = target: Gal(b1-4)GlcNAc(b1-3)Gal(b1-4)GlcNAc(b1-3)Gal(b1-4)GlcNAc(b1-3)Gal(b1-4)GlcNAc(b1-3)Gal(b1-4)GlcNAc(b1-2)Man(a1-3)[Gal(b1-4)GlcNAc(b1-3)Gal(b1-4)GlcNAc(b1-3)Gal(b1-4)GlcNAc(b1-3)Gal(b1-4)GlcNAc(b1-3)Gal(b1-4)GlcNAc(b1-2)Man(a1-6)]Man(b1-4)GlcNAc(b1-4)[Fuc(a1-6)]GlcNAc
# Outline: as §1
# [18] = target: Gal(b1-4)GlcNAc(b1-3)Gal(b1-4)[Fuc(a1-3)]GlcNAc(b1-3)Gal(b1-4)[Fuc(a1-3)]GlcNAc
# Outline: as §1
# [19] = target: Gal3S(b1-3)[Fuc(a1-4)]GlcNAc
# Outline: as §1
# [20] = target: Gal4S(b1-4)GlcNAc
# Outline: as §1
# [21] = target: Gal6S(b1-4)GlcNAc
# Outline: as §1
# [22] = target: GalNAc(a1-3)GalNAc(b1-3)Gal(a1-4)Gal(b1-4)GlcNAc
# Outline: as §1
# [23] = target: GalNAc(b1-4)GlcNAc
# Outline: as §1
# [24] = target: GalNAc(b1-4)GlcNAc(b1-2)Man(a1-3)[GalNAc(b1-4)GlcNAc(b1-2)Man(a1-6)]Man(b1-4)GlcNAc(b1-4)GlcNAc
# Outline: as §1
# [25] = target: GalNAc3S(b1-4)GlcNAc3S
# Outline: as §1
binder,measurement,setting,value
B1,glycan array binding signal (z-score),[1],-0.436
same,glycan array binding signal (z-score),[2],-0.026
same,glycan array binding signal (z-score),[3],0.371
same,glycan array binding signal (z-score),[4],0.342
same,glycan array binding signal (z-score),[5],1.05
same,glycan array binding signal (z-score),[6],0.633
same,glycan array binding signal (z-score),[7],0.017
same,glycan array binding signal (z-score),[8],-0.321
same,glycan array binding signal (z-score),[9],0.048
same,glycan array binding signal (z-score),[10],-1.09
same,glycan array binding signal (z-score),[11],0.008
same,glycan array binding signal (z-score),[12],0.882
same,glycan array binding signal (z-score),[13],1.41
same,glycan array binding signal (z-score),[14],0.358
same,glycan array binding signal (z-score),[15],2.06
same,glycan array binding signal (z-score),[16],-0.608
same,glycan array binding signal (z-score),[17],8.45
same,glycan array binding signal (z-score),[18],0.067
same,glycan array binding signal (z-score),[19],2.81
same,glycan array binding signal (z-score),[20],-1.18
same,glycan array binding signal (z-score),[21],0.105
same,glycan array binding signal (z-score),[22],-0.606
same,glycan array binding signal (z-score),[23],1.05
same,glycan array binding signal (z-score),[24],3.54
same,glycan array binding signal (z-score),[25],0.074
